Outcome and AC50 data for 40 compounds are collected here from PubChem BioAssay (EPA / NIEHS).

The source made the active and inactive calls. The calls were made as follows: active = hit-call score of the fitted dose curve at least 0.9, where 1 is the maximum; inactive = score below 0.9.

As a reminder, the AC50 is the concentration giving half of the maximal activity seen.

Read-out in this assay: Interleukin-8 (IL8), CXCL8 (gene 3576)
The experiment in a line: BSK_SAg_IL8: BioMAP Diversity Plus: SAg Assay for Interleukin-8 (IL8) Biomarker Activity (AID 2283094). The conditions noted are these: primary human HUVEC with PBMC; actives raise or lower the signal. As for the experimental part: BSK_SAg is a cell-based, multiplexed-readout assay that uses umbilical vein endothelium and peripheral blood mononuclear cells, a human vascular primary cell co-culture, with measurements taken at 24 hours after chemical dosing in a 96-well plate.BSK_SAg_IL8 is an assay component measured in the BSK_SAg assay. It measures IL-8 antibody related to regulation of gene expression using ELISA technology.Data from the assay component BSK_SAg_IL8 was analyzed into 1 assay endpoint. This assay endpoint, BSK_SAg_IL8, was analyzed with bidirectional fitting relative to DMSO as the negative control and baseline of activity. Using a type of binding reporter, gain or loss-of-signal activity can be used to understand changes in the signaling as they relate to the gene CXCL8. Furthermore, this assay endpoint can be referred to as a primary readout, because this assay has produced multiple assay endpoints where this one serves a signaling function. To generalize the intended target to other relatable targets, this assay endpoint is annotated to the cytokine intended target family, where the subfamily is interleukins.
The levels of cell surface (or secreted, indicated by the prefix "s") biomarker endpoints were measured by ELISA. Overt cytotoxicity to cells in confluent adherent cultures (all systems other than the BT system) was assessed by measuring total protein levels using sulforhodamine B (SRB) staining in parallel cultures at the time of biomarker measurements, indicated as SRB endpoints. For proliferation assays for adherent cell types, individual cell types are cultured at sub-confluence and relative cell numbers quantified by SRB staining at time points optimized for each system (48 h: 3C and CASM3C systems; 72 h: BT and HDF3CGF systems; 96 h: SAg system). SRB was performed by staining cells with 0.1% SRB after fixation with 10% TCA and reading wells at 560 nm.Viability and proliferation of PBMC (T cells) was quantified by Alamar Blue reduction for the SAg and BT systems. For PBMC viability (referred to as PBMC Cytotoxicity within the assay endpoint names), cells were plated (75,000/well in a 96-well plate) and then chemical samples added for 1 h before addition of activators, SEB and TSST-1 (20 ng/mL final concentration each). Cells were incubated for 90 h. Then, Alamar Blue (20 uL/well) (Invitrogen, Cat DAL1100) was added for 6 h, and the plates were read with a fluorescence microplate reader at 546/580 nm (excitation/emission). For PBMC proliferation, cells were plated and activated as above but incubated for only 16 h prior to addition of Alamar Blue. Plates were read after 6 h.
As to `CCCC(=O)O`, the outcome was inactive.

As to `CC(=O)[C@@]1(O)CC[C@H]2[C@@H]3CCC4=CC(=O)CC[C@]4(C)[C@H]3CC[C@@]21C`, the outcome was inactive.

Consider `CSc1ccc(Oc2ccc(S(N)(=O)=O)cc2CN(C)C)cc1C`, for which the outcome was inactive.

For the compound `CCCCCCC(CCCCCCCCCCC(=O)OCC(COC(C)=O)OC(C)=O)OC(C)=O` (stereo not given), the result was inactive.

As for `c1ccc2occc2c1`, the result was inactive.

For `O=C1CCCCC1`, the result was inactive.

Consider `CC(C)(O)c1ccc(CNC(=O)c2cccnc2Oc2ccc(F)cc2)cc1`, for which the result was inactive.

With `CC(COCC(C)OC(=O)c1ccccc1)OC(=O)c1ccccc1` (stereo not given), the result was inactive.

Turning to `O=C(O)CC(O)(CC(=O)O)C(=O)O`, the outcome was inactive.

As to `Oc1ccc(O)cc1`, the result was inactive.

As for `CC(C)c1cccc(C(C)C)c1`, the outcome was inactive.

With `O=C(N[C@@H](c1ccccc1)[C@@H]1CCCCN1)c1cccc(C(F)(F)F)c1Cl`, the AC50 was 14.3 µM (active).

In the case of `COc1ccc(OC(F)(F)F)cc1CN[C@H]1CCCN[C@H]1c1ccccc1`, the AC50 is 12.4 µM (active).

`CCCCC(CC)COP(=O)(OCC(CC)CCCC)OCC(CC)CCCC` (stereo not given): the result was inactive.

Take `CCCCOC(=O)CCCCC(=O)OCCCC`: the result was inactive.

As to `Cc1cc(Cc2ccc(N)c(C)c2)ccc1N`, the outcome was inactive.

For `COc1ccc(C(=O)Nc2nc3ccccc3c(NCc3ccccc3)c2C#N)cc1`, the outcome was inactive.

`O=C1O[C@H]([C@H](O)CO)C(O)=C1O`: the result was inactive.

For the compound `CC(C)c1cccc(C(C)C)c1NC(=O)NS(=O)(=O)c1cc(C(C)(C)O)co1`, the result was inactive.

With `O=[Si]=O`, the result was inactive.

On to `O=NO`, for which the result was inactive.

As to `O=C(Oc1ccccc1)c1cccc(C(=O)Oc2ccccc2)c1`, the result was inactive.

For the compound `CC(=O)S[C@H](C(=O)N[C@H]1Cc2ccccc2[C@H]2CCC[C@@H](C(=O)O)N2C1=O)C(C)C`, the result was inactive.

`NC(=Nc1ccccc1)Nc1ccccc1`: the outcome was inactive.

As for `CN(C)C(=O)NC1(c2ccccc2)CCN(CC[C@@]2(c3ccc(F)c(F)c3)CN(C(=O)c3ccccc3)CCO2)CC1`, the result was inactive.

Take `O=C(O)CN(CC(=O)O)CC(=O)O`: the outcome was inactive.

Consider `CO[C@@H]1COCC[C@@H]1N[C@@H]1CC[C@@](C(=O)N2CCc3ncc(C(F)(F)F)cc3C2)(C(C)C)C1`, for which the outcome was inactive.

Consider `CCCC[C@H]1CN(CC2CCOCC2)C(=O)OC12CCN(C1(C)CCN(C(=O)c3c(C)ncnc3C)CC1)CC2`, for which the outcome was inactive.

For the compound `OCC(O)CO`, the result was inactive.

For `CC(=O)OC1CC(C)OC(C)O1` (stereo not given), the result was inactive.

With `CCCCCCCCCCCCCCOS(=O)(=O)O`, the outcome was inactive.

For the compound `Nc1nc(Cl)nc2c1ncn2[C@H]1C[C@H](O)[C@@H](CO)O1`, the outcome was inactive.

Turning to `Cc1occc(=O)c1O`, the result was inactive.

Consider `CCCCC(CC)CO` (stereo not given), for which the outcome was inactive.

Take `CCCCC(CC)COC(=O)CCCCCCCC(=O)OCC(CC)CCCC` (stereo not given): the result was inactive.

With `CCc1cc(C2=C(C(=O)O)N(c3ccccc3C(F)(F)F)S(=O)(=O)c3ccccc32)cc2c1OCO2`, the result was inactive.

As for `O=C1c2c(O)cccc2Cc2cccc(O)c21`, the outcome was inactive.

With `CCCCCCC(C=O)=Cc1ccccc1`, the AC50 was 29.8 µM (active).

On to `CC1(C)C(=O)NC(=O)N1CO`, for which the outcome was inactive.

In the case of `CCc1nc(N)nc(N)c1-c1ccc(Cl)cc1`, the outcome was inactive.
